Screens from PubChem.
Rows were chosen to be rich in hits. Some 19% of all compounds tested hit in one or more screens of this group.
HT1080NT lethal = kills 2HG-producing HT-1080-NT fibrosarcoma cells; actives 1.6% (n = 360,000); HT-1080-NT fibrosarcoma viability, CellTiter-Glo ATP luminescence, 48 h; Potency, µM (doses to about 46.1 µM), for inactives: at the highest dose activity, negative = less viability, actives largely listed as cytotoxic;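 note: NT is the 2HG producing partner of a matched IDH1 knockdown line; potency is the fitted concentration of half-maximal effect; 0% = DMSO-treated cells and -100% = media-only wells without cells; nearly all actives have a fitted effect of over 55% in size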
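HT-1080-NT; 750 cells/well; 5% FBS RPMI; 48 h compound, 37 degrees C; CellTiter-Glo luminescence; curve fitting and curve-class assignment.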
ELG1 repair inh = blocks ELG1-dependent DNA repair in HEK293T cells; HEK293T ELG1-luciferase reporter, luminescence, 16 h; DNA damage induced by 5-fluorouridine; Potency, µM (doses to about 46.1 µM), inactives show at the top dose activity change, negative = inhibition, hits mostly inhibitors; actives 2.3% (n = 330,000); note: potency is the fitted concentration of half-maximal effect; nearly all actives have a fitted effect of over 55% in size
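Reporter activity after DNA damage by 5-fluorouridine is monitored. Compound-treated cells incubate 16 hr at 37 °C, then ONE-Glo is added for 30 min before luminescence reading.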
HT1080 IDH1KD tx = kills HT-1080 cells with IDH1 knockdown. actives 2% (n = 360,000). HT-1080 IDH1 knockdown viability, ATP luminescence, 48 h. AID 686971. Potency, µM (doses to about 46.1 µM), inactives show at the top dose activity, negative = toxicity, actives largely listed as cytotoxic;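 note: potency is the fitted concentration of half-maximal effect; 0% = DMSO wells and -100% = cell-free medium wells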
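Cytotoxicity counter-line: IDH1KD HT-1080, 48 h, CellTiter-Glo. Curves classed by r2, magnitude and activity.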
IL1B secr inh = blocks inflammasome-driven IL-1 beta release; THP-1 LPS/ATP IL-1B secretion, AlphaLISA, 16 h; active compounds read low; activity change, % at 57.5 µM; actives 4.7% (n = 360,000); AID 743279; in the data active = activity change below about -50%; inconclusive = mostly about -30% to -49%
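THP-1 cells pretreated 1 hr with compounds (up to 57.5 uM final), then stimulated with LPS (250 ng/mL final) plus ATP (1.25 mM final); secreted IL-1B measured by AlphaLISA after 16 hr, decreased signal indicating inhibition.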
TDP1 cell noCPT = qHTS for Inhibitors of human tyrosyl-DNA phosphodiesterase 1 (TDP1): qHTS in cells in absence of CPT. DT40 Tdp1-/- hTDP1 cells, no CPT, ATP luminescence, 48 h. Potency, µM (top dose mostly 46.2 µM), for the others: at the highest dose activity change, negative = growth inhibition, hits mostly inhibitors. actives 15% (n = 420,000); note: potency is the fitted concentration of half-maximal effect; nearly all actives have a fitted effect of over 55% in size
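Stably hTDP1-transfected Tdp1-null chicken DT40 cells were treated with library compounds minus camptothecin and grown for at least 48 hr at 37 °C, after which cellular ATP was quantified by luminescence.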
TDP1 cell CPT = growth inhibition of DT40 Tdp1-/-;hTDP1 cells with camptothecin (screen for TDP1 inhibitors). chicken DT40 Tdp1-/-;hTDP1 cells + 20 nM CPT, ATP luminescence, 48 h. Potency, µM (series often up to 46.2 µM), for inactives: at the highest dose activity change, negative = growth inhibition, actives largely listed as inhibitors. actives 12% (n = 420,000); note: potency is the fitted concentration of half-maximal effect; nearly all actives have a fitted effect of over 55% in size
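Chicken DT40 Tdp1-/- cells complemented with human TDP1, 400 cells/well, exposed to compounds plus 20 nM camptothecin for at least 48 h at 37 C; viability read as ATP content by CellTiter-Glo luminescence.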
Active calls of the source: *; ? = inconclusive; / = no result given; [ ] = dose if it differs, or a comment. Unless noted, calls come from the whole dose curve; as a rule, active = well fitted curve in the direction sought with a large enough effect; inconclusive = small, poorly fitted or top-dose-only effect, or another doubt; inactive = no such curve, though single readings can be large; an effect the other way counts as inactive or inconclusive. Unless noted, % is set by controls: 0 for no effect and ±100 for the full control effect.

SMILES | HT1080NT lethal | ELG1 repair inh | HT1080 IDH1KD tx | IL1B secr inh | TDP1 cell noCPT | TDP1 cell CPT
CCCOc1ccc(N2C(=O)CC(N(CCc3ccc(OC)c(OC)c3)C(=S)Nc3ccccc3)C2=O)cc1 (stereo unspecified) | -3% | 16µM* | 0% | 29 | ? | ?
COc1ccccc1-c1noc(CCCC(=O)N2CCOCC2)n1 | 1% | 15% | 0% | 9 | -22% | -4%
O=C(c1ccc2c(c1)N(Cc1ccccc1)C(=O)CS2)N1CCOCC1 | 6% | 2% | -5% | -21 | -17% | 1%
Cc1c(C(=O)NCc2cccnc2)sc2nc(-c3ccccc3)cn12 | / | ? | / | 5 | 16µM* | -10%
C=CCNc1nc(N2CCCC2)nc2ccccc12 | -30% | -24% | ? | -14 | 16µM* | 16µM*
O=C(Nc1ccsc1C(=O)O)c1ccc(Cl)cc1 | -9% | ? | -1% | 17 | ? | 5%
COc1ccc(N2CCN(C(=O)c3sc4ncn(CC(=O)N5CCCCC5C)c(=O)c4c3C)CC2)cc1 (stereo unspecified) | -2% | ? | -9% | 3 | -24% | ?
Cc1ccc(OCC(=O)NNC(=O)C2CCCO2)c(C)c1 (stereo unspecified) | -4% | ? | 3% | -5 | -15% | 8%
CCC1CCCCN1S(=O)(=O)c1ccc(S(=O)(=O)N(Cc2ccccn2)CC2CCCO2)cc1 (stereo unspecified) | 6% | 18µM* | -2% | -1 | 23µM* | 23µM*
COc1cccc(C(O)c2nc(-c3cc(F)cc(F)c3)cs2)c1 (stereo unspecified) | 0% | / | -1% | -20 | ? | 21µM*
O=C(CC1SC(=O)NC1=O)Nc1ccc(Cl)cc1 (stereo unspecified) | -4% | -18% | -10% | 1 | 9.2µM* | 3.3µM*
Cc1cc(C)c(C)c(S(=O)(=O)N(C)C2CCN(C)CC2)c1C | -1% | 5% | -14% | -18 | 16µM* | 23µM*
O=C(c1ccc2c(c1)OCO2)N1CCC2(CC1)Oc1ccc(Cl)cc1C(=O)C21CC(c2ccccc2)=NO1 (stereo unspecified) | 1% | -4% | -6% | -12 | -16% | -4%
CCC(=O)N1CCc2cc(CNS(=O)(=O)c3ccc(Cl)s3)ccc21 | / | / | / | / | 16µM* | ?
CCOC(=O)c1c(-c2ccc(C)cc2)csc1NC(=O)CCSc1nnc2ccccn12 | -4% | ? | -3% | 22 | 23µM* | 23µM*
C[C@@H]1CCCCO[C@H](CN(C)C(=O)Nc2cccc3ccccc23)[C@@H](C)CN([C@H](C)CO)C(=O)c2cc(NC(=O)c3ccccc3)ccc2O1 | -2% | / | 1% | -25 | 3.7µM* | 4.6µM*
CCN(CC)C(=O)C1=C(C)N(Cc2ccc(OC)cc2)C(=O)C(CC(=O)NC2CC2)C1 (stereo unspecified) | 0% | / | 0% | 4 | -5% | -7%
CC(C)CC(=O)NC(=S)N(Cc1ccccc1)Cc1ccccc1 | -8% | -5% | -3% | -13 | ? | ?
COc1cc(C(=O)Nc2ccccn2)cc(OC)c1OC | 21% | 5% | 8% | -19 | -8% | -1%
Cc1ccc(NC(=O)CC2SC(=O)N(c3ccccc3)C2=O)cc1 (stereo unspecified) | 0% | 18% | 0% | 29 | 7.3µM* | 9.2µM*
O=C(C1CCCN(S(=O)(=O)c2cccs2)C1)N1CCN(c2cccc(Cl)c2)CC1 (stereo unspecified) | / | / | / | / | 15µM* | 21µM*
CN(C)NC1=CC(=[N+]2CCCC2)CC(C)(C)C1 | 4% | 3% | 2% | 6 | ? | 11%
O=C(Cn1c(SCC(=O)Nc2ccc(F)cc2)nc2ccccc21)NCc1ccc(Cl)cc1 | / | / | / | / | 13µM* | ?
COc1ccc(-c2csc(C(O)(c3ccccc3)C(F)(F)F)n2)cc1 (stereo unspecified) | ? | / | ? | 28 | ? | ?
O=C(CCS(=O)(=O)Cc1ccc(Cl)cc1)NCCCN1CCN(c2ccccc2F)CC1 | ? | ? | ? | ? | ? | 11µM*
SMILES | HT1080NT lethal | ELG1 repair inh | HT1080 IDH1KD tx | IL1B secr inh | TDP1 cell noCPT | TDP1 cell CPT
Cc1cccc(C(=O)OCC(=O)Nc2c(C)n(C)n(-c3ccccc3)c2=O)c1O | 6% | -20% | 8% | 2 | 8% | -12%
CCN(CC(=O)Nc1c(F)cccc1F)C(=O)C1CCN(S(=O)(=O)c2ccc(C)c(C)c2)CC1 | -17% | -10% | -20% | -13 | ? | -7%
CN(C)S(=O)(=O)c1cccc(NC(=O)c2ccc3nccnc3c2)c1 | -7% | ? | -7% | 27 | 23µM* | 13µM*
O=C1C=C(OCCCl)CC(c2cccc(Cl)c2)O1 (stereo unspecified) | 2% | / | 6% | -30 | -25% | 6%
Cc1ccc(C)c(N2CN(CCC3=CCCCC3)CNC2=S)c1 | 27% | 0% | 4% | ? | 21µM* | ?
CCOc1ccc(NC(=S)Nc2ccc(F)cc2)cc1 | -1% | 27% | -4% | -1 | ? | ?
CCOC(=O)c1c(C)[nH]c(C)c1S(=O)(=O)N1CCC(C(=O)Nc2ccc(OC)c(OC)c2)CC1 | / | / | / | / | 6% | 21%
CC(C)COC(=O)c1ccc2c(c1O)C(=O)c1ccccc1C2=O | 4% | ? | 19% | -12 | 23µM* | ?
COc1cc(OC)cc(C(=O)NCCCCc2ccccc2)c1 | -20% | / | -9% | 10 | 13µM* | ?
CC1(C(=O)NS(=O)(=O)c2ccccc2Cl)CCN1C(=O)CC1CCCC1 (stereo unspecified) | 14% | / | 21% | 25 | 1% | -3%
COc1ccc(C)cc1NC(=O)C1CCCN(S(=O)(=O)c2ccc3c(c2)oc(=O)n3C)C1 (stereo unspecified) | / | / | / | / | ? | -12%
CCOC(=O)c1cc2c(=O)n3ccccc3nc2n(CCOC)c1=NC(=O)c1c(-c2ccccc2Cl)noc1C | / | / | / | / | 1% | -3%
CC(Oc1ccccc1)C(=O)Nc1ccc(S(=O)(=O)N2CCCC2)cc1 (stereo unspecified) | 1% | -1% | -5% | -7 | ? | -14%
COc1cccc(-c2nn(-c3ccc(C)cc3)cc2C(=O)N2CCN(C3CCS(=O)(=O)C3)CC2)c1 (stereo unspecified) | -2% | ? | 9% | -23 | 4% | -12%
COc1ccc(C2CCCN2CC(O)COc2ccccc2C(C)C)cc1 (stereo unspecified) | 21µM* | -2% | 21µM* | ? | 13µM* | 23µM*
O=C(Nc1ncc(Br)s1)C(Cc1ccccc1)n1cccc1 (stereo unspecified) | 26µM* | ? | -26% | 24 | ? | ?
